Laboratory results taken from PubChem BioAssay (NCI).
“And” between values parts separate entries of the source, which are not always exact repeats. Equal values may be shown once. Compounds without any hit were thinned out: in the full panel of roughly 79,000, 15% have a hit. More than one record can exist for a structure, and the calls need not agree. The source made the active and inactive calls. No stated cut-off is given here; in the data, active means growth inhibition above about 70%; inactive means the rest.

Experiments:
[1] = NCI Yeast Anticancer Drug Screen. Data for the rad50 strain (AID 155);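 further: 0% = growth of vehicle-only cultures of the same strain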; settings: S. cerevisiae rad50 strain growth inhibition, stronger effect = higher value
Method in brief: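 Yeast carrying a defined DNA repair defect were exposed to test compounds, and growth was compared with vehicle-treated controls to give percent inhibition.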

[2] = NCI Yeast Anticancer Drug Screen. Data for the mec2-1 strain (AID 157); settings: S. cerevisiae mec2-1 strain, stronger effect = higher value
Method in brief: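 Yeast mec2-1 mutant treated with compound. Readout: growth inhibition vs vehicle controls.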

[3] = NCI Yeast Anticancer Drug Screen. Data for the sgs1 mgt1 strain (AID 161);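 further: 0% = growth of cultures given vehicle only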; settings: S. cerevisiae sgs1 mgt1 strain, stronger effect = higher value
Method in brief: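 Test agents were incubated with a DNA-repair-mutant yeast strain. Growth was then read and compared against vehicle-treated controls.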

[4] = NCI Yeast Anticancer Drug Screen. Data for the cln2 rad14 strain (AID 165);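 further: 0% = growth equal to vehicle treated cultures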; settings: S. cerevisiae cln2 rad14 strain, stronger effect = higher value
Method in brief: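 cln2 rad14 yeast strain; compound exposure; growth inhibition read vs vehicle controls.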

[5] = NCI Yeast Anticancer Drug Screen. Data for the bub3 strain (AID 167); settings: S. cerevisiae bub3 mutant strain, stronger effect = higher value
Method in brief: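 Compounds were applied to a genetically altered yeast strain carrying a cell-cycle control defect. Growth inhibition was scored against vehicle-treated controls.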

[6] = NCI Yeast Anticancer Drug Screen. Data for the mlh1 rad18 strain (AID 175); settings: S. cerevisiae mlh1 rad18 strain growth inhibition, stronger effect = higher value
Method in brief: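 Yeast w/ defined DNA-repair lesions; compound exposure; growth vs vehicle controls → % inhibition.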

[7] = at 5.0 µM (retest, dose inferred, filed as 0.5)
[8] = at 50.0 µM (retest, dose inferred, filed as 5.0)

## CS/C([S-])=N/N=C/c1ccccn1.[Cl][Pt+]
[1]; [7]
  growth inhibition: 1% (inactive)
[1]; [8]
  growth inhibition: 58% (inactive)
[1]; at 50.0 µM
  growth inhibition: 82.2% (active)
[2]; [7]
  growth inhibition: 3% (inactive)
[2]; [8]
  growth inhibition: 80% (active)
[2]; at 50.0 µM
  growth inhibition: 38% (inactive)
[3]; [7]
  growth inhibition: 20% (inactive)
[3]; [8]
  growth inhibition: 96% (active)
[3]; at 50.0 µM
  growth inhibition: 89.6% (active)
[4]; [7]
  growth inhibition: -3% (inactive)
[4]; [8]
  growth inhibition: 29% (inactive)
[4]; at 50.0 µM
  growth inhibition: 9.15% (inactive)
[5]; [7]
  growth inhibition: -4% (inactive)
[5]; [8]
  growth inhibition: 77% (active)
[5]; at 50.0 µM
  growth inhibition: 19.6% (inactive)
[6]; [7]
  growth inhibition: 33% (inactive)
[6]; [8]
  growth inhibition: 93% (active)
[6]; at 50.0 µM
  growth inhibition: 64.2% (inactive)

## CCOP(=O)(OCC)/C(C#N)=C/c1ccccc1Cl
[1]; [7]
  growth inhibition: 17% (inactive)
[1]; [8]
  growth inhibition: 74% (active)
[1]; at 50.0 µM
  growth inhibition: 82.5% (active)
[2]; [7]
  growth inhibition: -7% (inactive)
[2]; [8]
  growth inhibition: 62% (inactive)
[2]; at 50.0 µM
  growth inhibition: 72.8% (active)
[3]; [7]
  growth inhibition: 2% (inactive)
[3]; [8]
  growth inhibition: 65% (inactive)
[3]; at 50.0 µM
  growth inhibition: 79.8% (active)
[4]; [7]
  growth inhibition: 10% (inactive)
[4]; [8]
  growth inhibition: 55% (inactive)
[4]; at 50.0 µM
  growth inhibition: 64.8% (inactive)
[5]; [7]
  growth inhibition: 0% (inactive)
[5]; [8]
  growth inhibition: 74% (active)
[5]; at 50.0 µM
  growth inhibition: 72.7% (active)
[6]; [7]
  growth inhibition: -2% (inactive)
[6]; [8]
  growth inhibition: 77% (active)
[6]; at 50.0 µM
  growth inhibition: 81.8% (active)

## Nc1nc(N)c(-c2ccc(Cl)c(Cl)c2)c(CCc2ccc(CNC(=O)c3ccc(S(=O)(=O)F)cc3)cc2)n1
[1]; [7]
  growth inhibition: -4% (inactive)
[1]; [8]
  growth inhibition: 87% (active)
[1]; at 50.0 µM
  growth inhibition: 46.7% (inactive)
[2]; [7]
  growth inhibition: 3% (inactive)
[2]; [8]
  growth inhibition: 66% (inactive)
[2]; at 50.0 µM
  growth inhibition: 96.5% (active)
[3]; [7]
  growth inhibition: 6% (inactive)
[3]; [8]
  growth inhibition: 98% (active)
[3]; at 50.0 µM
  growth inhibition: 44% (inactive)
[4]; [7]
  growth inhibition: -14% (inactive)
[4]; [8]
  growth inhibition: 88% (active)
[4]; at 50.0 µM
  growth inhibition: 74.6% (active)
[5]; [7]
  growth inhibition: -17% (inactive)
[5]; [8]
  growth inhibition: 54% (inactive)
[5]; at 50.0 µM
  growth inhibition: 68.9% (inactive)
[6]; [7]
  growth inhibition: 22% (inactive)
[6]; [8]
  growth inhibition: 96% (active)
[6]; at 50.0 µM
  growth inhibition: 76.2% (active)

## Oc1cc(Cl)c(Cl)cc1Cl
[1]; [7]
  growth inhibition: 30% (inactive)
[1]; [8]
  growth inhibition: 98% (active)
[1]; at 50.0 µM
  growth inhibition: 98.5% (active) and 53% (inactive)
[2]; [7]
  growth inhibition: 12% (inactive)
[2]; [8]
  growth inhibition: 99% (active)
[2]; at 50.0 µM
  growth inhibition: 98.8% (active) and 98.6% (active)
[3]; [7]
  growth inhibition: 17% (inactive)
[3]; [8]
  growth inhibition: 99% (active)
[3]; at 50.0 µM
  growth inhibition: 99.1% (active) and -3.1% (inactive)
[4]; [7]
  growth inhibition: 0% (inactive)
[4]; [8]
  growth inhibition: 99% (active)
[4]; at 50.0 µM
  growth inhibition: 97.5% (active) and 96.4% (active)
[5]; [7]
  growth inhibition: -2% (inactive)
[5]; [8]
  growth inhibition: 99% (active)
[5]; at 50.0 µM
  growth inhibition: 98.1% (active) and 97.2% (active)
[6]; [7]
  growth inhibition: 18% (inactive)
[6]; [8]
  growth inhibition: 100% (active)
[6]; at 50.0 µM
  growth inhibition: 98.8% (active) and 52.5% (inactive)

## C/C(=N\NS(=O)(=O)c1ccc(C)cc1)C(CN1CCOCC1)C(c1ccccc1)c1c(O)c2ccccc2oc1=O (configuration not stated)
[1]; [7]
  growth inhibition: 15% (inactive)
[1]; [8]
  growth inhibition: 15% (inactive)
[1]; at 50.0 µM
  growth inhibition: 88.5% (active)
[2]; [7]
  growth inhibition: 4% (inactive)
[2]; [8]
  growth inhibition: 4% (inactive)
[2]; at 50.0 µM
  growth inhibition: 85.8% (active)
[3]; [7]
  growth inhibition: 15% (inactive)
[3]; [8]
  growth inhibition: 15% (inactive)
[3]; at 50.0 µM
  growth inhibition: 87.4% (active)
[4]; [7]
  growth inhibition: 5% (inactive)
[4]; [8]
  growth inhibition: 5% (inactive)
[4]; at 50.0 µM
  growth inhibition: 89.2% (active)
[5]; [7]
  growth inhibition: 3% (inactive)
[5]; [8]
  growth inhibition: 3% (inactive)
[5]; at 50.0 µM
  growth inhibition: 83.7% (active)
[6]; [7]
  growth inhibition: 9% (inactive)
[6]; [8]
  growth inhibition: 9% (inactive)
[6]; at 50.0 µM
  growth inhibition: 87.6% (active)

## C/C(=N\Nc1ccccn1)C1CC[N-]C2C(O)CCCC12.C/C(=N\Nc1ccccn1)C1CC[N-]C2C(O)CCCC12.[Cu+2] (configuration not stated)
[1]; [7]
  growth inhibition: 98% (active)
[1]; [8]
  growth inhibition: 98% (active)
[1]; at 50.0 µM
  growth inhibition: 99% (active)
[2]; [7]
  growth inhibition: 99% (active)
[2]; [8]
  growth inhibition: 99% (active)
[2]; at 50.0 µM
  growth inhibition: 99.5% (active)
[3]; [7]
  growth inhibition: 98% (active)
[3]; [8]
  growth inhibition: 99% (active)
[3]; at 50.0 µM
  growth inhibition: 99.4% (active)
[4]; [7]
  growth inhibition: 98% (active)
[4]; [8]
  growth inhibition: 97% (active)
[4]; at 50.0 µM
  growth inhibition: 98.9% (active)
[5]; [7]
  growth inhibition: 99% (active)
[5]; [8]
  growth inhibition: 98% (active)
[5]; at 50.0 µM
  growth inhibition: 99% (active)
[6]; [7]
  growth inhibition: 99% (active)
[6]; [8]
  growth inhibition: 98% (active)
[6]; at 50.0 µM
  growth inhibition: 99.3% (active)

## N#CC(C#N)=Cc1cc(Cl)ccc1O
[1]; [7]
  growth inhibition: 11% (inactive)
[1]; [8]
  growth inhibition: 79% (active)
[1]; at 50.0 µM
  growth inhibition: 56% (inactive) and 4.55% (inactive)
[2]; [7]
  growth inhibition: -14% (inactive)
[2]; [8]
  growth inhibition: 44% (inactive)
[2]; at 50.0 µM
  growth inhibition: 45.5% (inactive) and 17.9% (inactive)
[3]; [7]
  growth inhibition: 2% (inactive)
[3]; [8]
  growth inhibition: 58% (inactive)
[3]; at 50.0 µM
  growth inhibition: 46% (inactive) and 65.7% (inactive)
[4]; [7]
  growth inhibition: 4% (inactive)
[4]; [8]
  growth inhibition: 30% (inactive)
[4]; at 50.0 µM
  growth inhibition: 40.7% (inactive) and -4.9% (inactive)
[5]; [7]
  growth inhibition: 31% (inactive)
[5]; [8]
  growth inhibition: 64% (inactive)
[5]; at 50.0 µM
  growth inhibition: 20.7% (inactive) and 2.2% (inactive)
[6]; [7]
  growth inhibition: 8% (inactive)
[6]; [8]
  growth inhibition: 71% (active)
[6]; at 50.0 µM
  growth inhibition: 65.8% (inactive) and 39.8% (inactive)

## CCCCCCCCCCCCCCCCCC[N+](C)(C)C
[1]; [7]
  growth inhibition: 98% (active)
[1]; [8]
  growth inhibition: 96% (active)
[1]; at 50.0 µM
  growth inhibition: 88.5% (active)
[2]; [7]
  growth inhibition: 99% (active)
[2]; [8]
  growth inhibition: 97% (active)
[2]; at 50.0 µM
  growth inhibition: 91.4% (active)
[3]; [7]
  growth inhibition: 99% (active)
[3]; [8]
  growth inhibition: 95% (active)
[3]; at 50.0 µM
  growth inhibition: 89.8% (active)
[4]; [7]
  growth inhibition: 99% (active)
[4]; [8]
  growth inhibition: 95% (active)
[4]; at 50.0 µM
  growth inhibition: 89.9% (active)
[5]; [7]
  growth inhibition: 99% (active)
[5]; [8]
  growth inhibition: 96% (active)
[5]; at 50.0 µM
  growth inhibition: 87% (active)
[6]; [7]
  growth inhibition: 97% (active)
[6]; [8]
  growth inhibition: 96% (active)
[6]; at 50.0 µM
  growth inhibition: 89.8% (active)

## CN(C)CC1CCCCC1=O (configuration not stated)
[1]; [7]
  growth inhibition: -169% (inactive)
[1]; [8]
  growth inhibition: 36% (inactive)
[1]; at 50.0 µM
  growth inhibition: 73.7% (active) and 1.45% (inactive) and -1.35% (inactive)
[2]; [7]
  growth inhibition: -52% (inactive)
[2]; [8]
  growth inhibition: -24% (inactive)
[2]; at 50.0 µM
  growth inhibition: 56.2% (inactive) and -13.8% (inactive) and -15.9% (inactive)
[3]; [7]
  growth inhibition: -67% (inactive)
[3]; [8]
  growth inhibition: -6% (inactive)
[3]; at 50.0 µM
  growth inhibition: 47.4% (inactive) and -15.4% (inactive) and -9.6% (inactive)
[4]; [7]
  growth inhibition: -77% (inactive)
[4]; [8]
  growth inhibition: 3% (inactive)
[4]; at 50.0 µM
  growth inhibition: 59.5% (inactive) and 8.3% (inactive) and 0.7% (inactive)
[5]; [7]
  growth inhibition: -69% (inactive)
[5]; [8]
  growth inhibition: -26% (inactive)
[5]; at 50.0 µM
  growth inhibition: 35% (inactive) and -23.4% (inactive) and -3.6% (inactive)
[6]; [7]
  growth inhibition: -131% (inactive)
[6]; [8]
  growth inhibition: -38% (inactive)
[6]; at 50.0 µM
  growth inhibition: 71.9% (active) and 18.1% (inactive) and 5.25% (inactive)
